A short description of experiment [1]: antimalarial activity against Dd2 strain (AID 2302;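 active means growth inhibition above 50% at the single 2 µM test dose, taken to imply half-maximal potency below 2 µM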;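 further: 0% = DMSO untreated growth and 100% = chloroquine plus artemisinin killed control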). The following applies: P. falciparum Dd2 in RBCs, LDH growth readout, 72 h; at 2 µM; active compounds read high.
Experiment [2] in a line: human hepatoma cell viability loss – ATP luminescence, cytotoxicity control for P. falciparum antimalarial project, primary screen (AID 2303;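 active means inhibition above 50%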;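 further: 0% = DMSO wells and 100% = digitonin-killed cells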). The following applies: HepG2 viability, 24-48 h, at 10 µM, active compounds read high.
Experiment [3] addresses L-lactate dehydrogenase (Plasmodium falciparum (isolate CDC / Honduras)) (UniProt Q27743). The experiment in a line: PfLDH activity inhibition – cell lysate, 3D7 strain, counter-screen for P. falciparum growth inhibition project (AID 2304).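 Further: 0% = vehicle and 100% = reference inhibitor.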 The following applies: P. falciparum 3D7 crude extract, LDH APAD/NBT absorbance; at 2 µM; active compounds read high. (In general: The purpose of a counterscreen is to sort out artefacts and off-target activity.)

Experiment [4] in a line: inhibition of 3D7 malaria parasite growth – strain 3D7 (AID 2306).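 Further: 0% = DMSO wells and 100% = chloroquine plus artemisinin control wells.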 The following applies: P. falciparum 3D7 erythrocytic growth, LDH absorbance, 72 h; at 2 µM; active compounds read high.
The target of experiment [5] is Calcium-dependent protein kinase 1 (Plasmodium falciparum (isolate 3D7)) (UniProt P62344). The experiment can be described thus: PfCDPK1 kinase inhibitors, biochemical, TCAMS library (AID 1159585; cut-off not given, nearly all actives have IC50 up to about 0.98 µM;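 further: inhibitors leave more ATP so luminescence rises with inhibition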). The note with it: recombinant PfCDPK1, Kinase-Glo ATP depletion luminescence. On the technique in general: Kinase-Glo reads ATP consumption through a luciferase reaction.
Experiment [6] addresses Plasmodium falciparum protein kinase 6 (PK6, PF3D7_1337100) (UniProt Q8IDW1). The experiment in a line: PfPK6 kinase inhibitors, biochemical, TCAMS library (AID 1159586). The following applies: recombinant PfPK6, Kinase-Glo ATP depletion luminescence.
Experiment [7] has as its target Protein kinase 7 (PK7), Plasmodium falciparum 3D7 (PF3D7_0213400) (UniProt Q7YTF7). The experiment in a line: inhibition of Plasmodium PK7 catalytic activity – biochemical, TCAMS antimalarial set, Kinase-Glo luminescence (AID 1159587). The note with it: recombinant PfPK7, Kinase-Glo ATP depletion luminescence.
Experiment [8] has as its target Calcium-dependent protein kinase 4 (Plasmodium falciparum (isolate 3D7)) (UniProt Q8IBS5). The experiment in a line: PfCDPK4 kinase inhibitors, biochemical, TCAMS library (AID 1159588; cut-off not given, nearly all actives have IC50 up to about 0.91 µM). The following applies: recombinant PfCDPK4, Kinase-Glo ATP depletion luminescence.

A number with no mark means an inactive call. For some of these results: Potency and affinity values are given separately. Calls of active or inactive are those of the source. Unless noted, how the calls were made is not given here.

Chain of Calcium-dependent protein kinase 4 (Plasmodium falciparum (isolate 3D7)) (Q8IBS5 whole entry, looked up): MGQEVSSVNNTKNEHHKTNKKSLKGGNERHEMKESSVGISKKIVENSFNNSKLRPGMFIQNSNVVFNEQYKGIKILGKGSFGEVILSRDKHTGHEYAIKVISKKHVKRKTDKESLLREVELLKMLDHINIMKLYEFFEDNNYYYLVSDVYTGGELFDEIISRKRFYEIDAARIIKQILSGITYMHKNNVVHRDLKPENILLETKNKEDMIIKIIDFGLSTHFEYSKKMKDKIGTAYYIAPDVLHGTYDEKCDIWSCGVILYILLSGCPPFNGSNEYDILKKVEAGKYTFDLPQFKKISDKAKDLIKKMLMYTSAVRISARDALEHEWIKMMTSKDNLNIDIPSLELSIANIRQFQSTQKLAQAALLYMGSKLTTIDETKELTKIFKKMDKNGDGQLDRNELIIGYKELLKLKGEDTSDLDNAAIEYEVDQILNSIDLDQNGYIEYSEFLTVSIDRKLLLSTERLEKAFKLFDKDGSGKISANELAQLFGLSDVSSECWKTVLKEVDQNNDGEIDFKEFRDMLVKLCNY
Chain of Calcium-dependent protein kinase 1 (Plasmodium falciparum (isolate 3D7)) (P62344 whole entry, looked up): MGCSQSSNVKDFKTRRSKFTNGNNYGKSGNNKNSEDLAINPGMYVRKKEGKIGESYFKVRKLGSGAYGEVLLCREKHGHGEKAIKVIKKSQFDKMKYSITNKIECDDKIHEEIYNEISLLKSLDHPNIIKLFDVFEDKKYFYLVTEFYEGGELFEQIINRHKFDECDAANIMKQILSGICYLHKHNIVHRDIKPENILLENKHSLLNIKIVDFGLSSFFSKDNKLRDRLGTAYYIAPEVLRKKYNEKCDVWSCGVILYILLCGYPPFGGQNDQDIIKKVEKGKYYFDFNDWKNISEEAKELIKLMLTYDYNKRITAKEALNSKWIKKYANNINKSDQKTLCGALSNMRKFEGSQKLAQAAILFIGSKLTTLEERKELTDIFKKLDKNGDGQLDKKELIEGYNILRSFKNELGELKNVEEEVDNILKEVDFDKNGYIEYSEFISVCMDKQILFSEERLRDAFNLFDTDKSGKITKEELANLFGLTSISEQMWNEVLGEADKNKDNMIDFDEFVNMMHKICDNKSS
Chain of Plasmodium falciparum protein kinase 6 (PK6, PF3D7_1337100) (Q8IDW1 1-305): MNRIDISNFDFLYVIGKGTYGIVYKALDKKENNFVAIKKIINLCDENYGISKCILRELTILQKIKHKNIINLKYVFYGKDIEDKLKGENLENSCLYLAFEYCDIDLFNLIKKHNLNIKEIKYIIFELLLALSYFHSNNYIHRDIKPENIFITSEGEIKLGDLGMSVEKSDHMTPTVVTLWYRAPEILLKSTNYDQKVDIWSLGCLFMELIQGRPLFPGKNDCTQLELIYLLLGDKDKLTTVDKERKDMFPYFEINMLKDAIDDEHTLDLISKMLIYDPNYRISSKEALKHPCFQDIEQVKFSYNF
Chain of Protein kinase 7 (PK7), Plasmodium falciparum 3D7 (PF3D7_0213400) (Q7YTF7 1-343): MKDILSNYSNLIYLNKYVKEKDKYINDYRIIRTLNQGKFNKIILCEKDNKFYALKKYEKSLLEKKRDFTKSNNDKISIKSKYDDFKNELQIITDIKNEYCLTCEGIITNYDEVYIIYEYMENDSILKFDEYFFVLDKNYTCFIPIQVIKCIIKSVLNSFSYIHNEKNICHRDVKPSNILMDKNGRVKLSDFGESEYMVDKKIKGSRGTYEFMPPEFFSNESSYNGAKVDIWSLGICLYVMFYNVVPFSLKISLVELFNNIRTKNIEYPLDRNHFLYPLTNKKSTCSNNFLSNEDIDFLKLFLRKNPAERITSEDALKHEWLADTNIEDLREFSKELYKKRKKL
Chain of L-lactate dehydrogenase (Plasmodium falciparum (isolate CDC / Honduras)) (Q27743 whole entry, looked up): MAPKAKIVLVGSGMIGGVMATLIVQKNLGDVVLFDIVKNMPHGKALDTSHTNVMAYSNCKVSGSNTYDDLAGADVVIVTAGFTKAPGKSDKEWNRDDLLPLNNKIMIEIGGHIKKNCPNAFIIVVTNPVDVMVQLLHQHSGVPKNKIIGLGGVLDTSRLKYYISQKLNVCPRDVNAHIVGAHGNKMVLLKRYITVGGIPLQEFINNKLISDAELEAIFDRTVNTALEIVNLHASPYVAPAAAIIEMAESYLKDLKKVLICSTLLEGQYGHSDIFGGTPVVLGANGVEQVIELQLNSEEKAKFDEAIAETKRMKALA

The inhibition is the change of the read-out against control, counted positive when it falls. For the compound `COc1ccc(CCN(C)CCOc2ccc(NC(=O)c3cccc4c(=O)c5cc(SC)ccc5[nH]c34)cc2)cc1OC`, the growth inhibition in experiment [1] is 82% (active); in experiment [4], 97% (active). The inhibition in experiment [2] was 52% (active); in experiment [3], 0%. Besides, the result in experiment [5], in experiment [6], in experiment [7] and in experiment [8] was inactive.
For the compound `COc1ccc(Cl)cc1N1CCN(CCCNC(=O)c2ccc(-c3nc4cc(Cl)c(F)cc4[nH]3)cc2)CC1`, the values for the growth inhibition in experiment [1] and in experiment [4] were 98% (active) and 101% (active), respectively. Also, the inhibition in experiment [2] was 3%; in experiment [3], 6%. Besides, the outcome in experiment [5], in experiment [6], in experiment [7] and in experiment [8] was inactive.
Regarding `CC(C)(C)OC(=O)/C=C(\C(=O)OCc1ccc([N+](=O)[O-])cc1)c1csc(NC(c2ccccc2)(c2ccccc2)c2ccccc2)n1`, the values for the growth inhibition in experiment [1] and in experiment [4] were 97% (active) and 96% (active), respectively. Further, the values for the inhibition in experiment [2] and in experiment [3] were 2% and 3%, respectively. In addition, the outcome in experiment [5], in experiment [6], in experiment [7] and in experiment [8] was inactive.
Consider `CC1(C)N=C(N)NC(NOCC=Cc2ccccc2)=N1`, for which the growth inhibition in experiment [1] is 2%; in experiment [4] it was 98% (active). Further, the inhibition is 35% in experiment [2] and -2% in experiment [3]. The result in experiment [5], in experiment [6], in experiment [7] and in experiment [8] was inactive.
For `COC(=O)CCCOc1cc(Cc2cnc(N)nc2N)cc(OC)c1OC`, the growth inhibition was -4% in experiment [1] and 95% (active) in experiment [4]. Moreover, the inhibition was 12% in experiment [2] and -6% in experiment [3]. Moreover, the outcome in experiment [5], in experiment [6], in experiment [7] and in experiment [8] was inactive.
Consider `CCCNCc1ccc(-c2ccc(CN(CCOC)C(=O)c3nn(-c4ccccc4)nc3C)cc2)nc1`, for which the growth inhibition in experiment [1] was 71% (active); in experiment [4], 99% (active). For the same compound, the inhibition in experiment [2] is 18%; in experiment [3], 3%. Moreover, the outcome in experiment [5], in experiment [6], in experiment [7] and in experiment [8] was inactive.
Consider `COc1ccc(CNC(=O)Nc2cc3cc(-c4ccc(CN(C)C)cc4)ccc3n3c(C)nnc23)cc1`, for which the results for the growth inhibition in experiment [1] and in experiment [4] were 80% (active) and 93% (active), respectively. Moreover, the inhibition was 99% (active) in experiment [2] and -4% in experiment [3]. Also, the outcome in experiment [5], in experiment [6], in experiment [7] and in experiment [8] was inactive.
Take `CCOc1cc(Cc2cnc(N)nc2N)cc(OCC)c1O`: the growth inhibition in experiment [1] is -1%; in experiment [4], 89% (active). Moreover, the figures for the inhibition in experiment [2] and in experiment [3] were 6% and 3%, respectively. Further, the result in experiment [5], in experiment [6], in experiment [7] and in experiment [8] was inactive.
Consider `CCOC(=O)CCCOc1c(OC)cc(Cc2cnc(N)nc2N)cc1OC`, for which the growth inhibition in experiment [1] is 7%; in experiment [4], 96% (active). Besides, the values for the inhibition in experiment [2] and in experiment [3] were 10% and 8%, respectively. Besides, the outcome in experiment [5], in experiment [6], in experiment [7] and in experiment [8] was inactive.
Take `Cc1cccc2[nH]c(-c3ccc(-c4cccc(CN5CCCCC5)c4)s3)nc12`: the results for the growth inhibition in experiment [1] and in experiment [4] were 92% (active) and 100% (active), respectively. The inhibition in experiment [2] is 11%; in experiment [3], -2%. Moreover, the outcome in experiment [5], in experiment [6], in experiment [7] and in experiment [8] was inactive.
As to `CN1CCN(CC(=O)Nc2cccc(-c3ccc(-c4nc5ccc(C(F)(F)F)cc5[nH]4)s3)c2)CC1`, the results for the growth inhibition in experiment [1] and in experiment [4] were 95% (active) and 102% (active), respectively. Also, the inhibition is 36% in experiment [2] and 1% in experiment [3]. The outcome in experiment [5], in experiment [6], in experiment [7] and in experiment [8] was inactive.
As for `COc1ccc(N2C(N)=NC(N)=NC2(C)C)cc1`, the growth inhibition in experiment [1] is 29%; in experiment [4], 94% (active). Further, the inhibition in experiment [2] is 0%; in experiment [3], 4%. Besides, the outcome in experiment [5], in experiment [6], in experiment [7] and in experiment [8] was inactive.
For the compound `CCOC(=O)c1ccc(NCc2ccccn2)cc1`, the growth inhibition in experiment [1] was -2%; in experiment [4], 99% (active). Also, the inhibition in experiment [2] is -3%; in experiment [3], -6%. In addition, the outcome in experiment [5], in experiment [6], in experiment [7] and in experiment [8] was inactive.
As to `Cc1ccc(-c2ccc3c(c2)C=C(C(=O)NCC2CCN(CC4CCN(C(=O)/C=C/c5ccc(Cl)c(Cl)c5)CC4)CC2)CCC3)cc1`, the growth inhibition was 70% (active) in experiment [1] and 99% (active) in experiment [4]. Besides, the inhibition was 96% (active) in experiment [2] and -7% in experiment [3]. The outcome in experiment [5], in experiment [6], in experiment [7] and in experiment [8] was inactive.
In the case of `CCN(CC)CCN(Cc1ccc(-c2ccc(Br)cc2)cc1)C(=O)Cn1c(CCc2cccc(F)c2F)nc(=O)c2ccccc21`, the growth inhibition in experiment [1] was 74% (active); in experiment [4], 98% (active). Moreover, the inhibition in experiment [2] is 37%; in experiment [3], 1%. Moreover, the result in experiment [5], in experiment [6], in experiment [7] and in experiment [8] was inactive.
`CN(C)CCOc1cc(NC(=O)Nc2ccc3c(c2)CCCC3=O)ccc1I`: the values for the growth inhibition in experiment [1] and in experiment [4] were 31% and 94% (active), respectively. Moreover, the results for the inhibition in experiment [2] and in experiment [3] were 29% and -5%, respectively. Also, the outcome in experiment [5], in experiment [6], in experiment [7] and in experiment [8] was inactive.
On to `CN1CC[C@@H](Oc2cc(NC(=O)Nc3ccc(Cl)c(C(F)(F)F)c3)ccc2Cl)C1`, for which the growth inhibition was 68% (active) in experiment [1] and 100% (active) in experiment [4]. In addition, the inhibition is 17% in experiment [2] and 0% in experiment [3]. The result in experiment [5], in experiment [6], in experiment [7] and in experiment [8] was inactive.
For the compound `CCn1c(CN2CCN(Cc3ccccc3)CC2)nc2cc(NC(=O)c3cccs3)ccc21`, the growth inhibition in experiment [1] is 95% (active); in experiment [4] it was 97% (active). For the same compound, the inhibition in experiment [2] is 0%; in experiment [3], 2%. The result in experiment [5], in experiment [6], in experiment [7] and in experiment [8] was inactive.
Turning to `COc1ccc(CCN(C)CCOc2ccc(NC(=O)c3ccc([N+](=O)[O-])c4c(=O)c5ccccc5[nH]c34)cc2)cc1OC`, the growth inhibition in experiment [1] was 25%; in experiment [4] it was 91% (active). The inhibition is 38% in experiment [2] and -2% in experiment [3]. The outcome in experiment [5], in experiment [6], in experiment [7] and in experiment [8] was inactive.
For `COc1ccc2nccc([C@@H](O)CN3CCC(NC(=O)c4ccc(Cl)c(OC)c4)CC3)c2c1`, the growth inhibition in experiment [1] is 28%; in experiment [4], 87% (active). Also, the inhibition in experiment [2] was 26%; in experiment [3] it was 5%. Besides, the outcome in experiment [5], in experiment [6], in experiment [7] and in experiment [8] was inactive.

Values taken from PubChem BioAssay.
